# From PubChem BioAssay (NCATS)
# Inconclusive results are not listed. Entries that show only a call come without a potency. The source made the active and inactive calls. Calls come from the whole dose curve; as a rule, active = well fitted cell-killing curve with a large enough effect; inconclusive = small, poorly fitted or top-dose-only effect, or effect the other way; inactive = no such curve, though single readings can be large or run the other way. Non-standard residues stand in square brackets, D forms with d. Residues, ends and D or L forms follow the SMILES beside them. *: point of attachment. Sta = CC(C)C[C@H](N)[C@@H](O)CC(=O)O; Isovaleryl = CC(C)CC(=O)*
# Assay: Quantitative High-Throughput drug screen in 47 multiple myeloma cell lines against the NCATS MIPE library collection: KMS27_JCRB cell viability assay (AID 1918970); note: nearly all actives have a fitted effect of over 30% in size
# Conditions: KMS27 myeloma cells, CellTiter-Glo ATP viability, 48 h; series mostly up to 45.8 µM
# Excerpt: PI: Beverly A. Mock Ph.D.
# Laboratory of Cancer Biology and Genetics,
# Center for Cancer Research, National Cancer Institute,
# National Institute of Health, Bethesda, Maryland
# Drug resistance and disease progression are common in multiple myeloma (MM) patients, underscoring the need for new therapeutic combinations. […] We hypothesized that effective combinations would reduce MYC expression and enhance p16 activity. […] These preclinical data identify potentially useful drug combinations for evaluation in drug-resistant MM and reveal potential mechanisms of combined drug sensitivity.
# Described herein is the primary MIPE qHTS used to cherrypick compounds. Validated compounds were then further tested for potential synergistic activiy.
# [1] Peat TJ, Gaikwad SM, Dubois W, Gyabaah-Kessie N, Zhang S, Gorjifard S, Phyo Z, Andres M, Hughitt VK, Simpson RM, Miller MA, Girvin AT, Taylor A, Williams D, D'Antonio N, Zhang Y, Rajagopalan A, Flietner E, Wilson K, Zhang X, Shinn P, Klumpp-Thomas C, McKnight C, Itkin Z, Chen L, Kazandijian D, Zhang J, Michalowski AM, Simmons JK, Keats J, Thomas CJ, Mock BA. Drug combinations identified by high-throughput screening promote cell cycle transition and upregulate Smad pathways in myeloma. […] Epub 2023 Jun 24. PMID: 37356470; PMCID: PMC10408729.
# SEQUENCE No. (e.g., 1, 2, 3, etc.); […] (e.g., Cells, Incubation, Reagent, etc.); VALUE and DESCRIPTION.
# 1; Cells; 5 uL; white, solid bottom 1536-well Greiner assay plate.
# 2; Compounds; 23 nL; Kalypsis pin tool (Wako USA) equipped with a 1536-well pin head to transfer to the assay plates.
# 3; Incubation; 48 hours; 37C incubation.
# 4; Reagent;5uL; CellTiter Glo (Promega).
# 5; Detector; 425V; Luminescence; Viewlux PerkinElmer.
# NOTES (numbers refer to Sequence numbers above)
# 1. The cell-based screening methods employed in this study were like those previously published. Briefly, the corresponding myeloma cell lines were screened in 1,536-well plates with 500 cells, 5-uL per well for inhibition of cell viability (assessed by measuring ATP levels with CellTiterGlo).
# 2. NCATS MIPE 4.0 library of approved and investigational drugs were added using the Kalypsis pin tool. Wells treated with DMSO only for 100% viability and media only wells for 0% viability were used as controls.
# 3. The assay plates were covered and incubated for 48 hours in a 37C, 5% CO2 incubator with controlled humidity.
# 4. After 48 hours, CellTilter-GloTM luminescent substrate mix (Promega) reagent was added to the assay plate and plates we incubated for 5 min at room temperature.
# 5. Signal was measured as median relative luminescence units on a ViewLux (PerkinElmer) multiplate reader.
# [1] Heske CM, Davis MI, Baumgart JT, Wilson K, Gormally MV, Chen L, Zhang X, Ceribelli M, Duveau DY, Guha R, Ferrer M, Arnaldez FI, Ji J, Tran HL, Zhang Y, Mendoza A, Helman LJ, Thomas CJ. Matrix Screen Identifies Synergistic Combination of PARP Inhibitors and Nicotinamide Phosphoribosyltransferase (NAMPT) Inhibitors in Ewing Sarcoma. Clin Cancer Res. 2017 Dec 1;23(23):7301-7311. doi: 10.1158/1078-0432.CCR-17-1121. Epub 2017 Sep 12. PMID: 28899971; PMCID: PMC6636827.
# Potency is the fitted concentration of half-maximal effect.
row,SMILES,Potency
1,Nc1nc(OCc2ccccc2)c2[nH]cnc2n1,14.8 µM (active)
2,CCC[C@@H]1C[C@@H](C(=O)N[C@@H]([C@H]2O[C@H](SC)[C@H](O)[C@@H](O)[C@H]2O)[C@@H](C)O)N(C)C1,inactive
3,Cc1nc(Nc2ncc(C(=O)Nc3c(C)cccc3Cl)s2)cc(N2CCN(CCO)CC2)n1,10.5 µM (active)
4,CCC(C)(Oc1ccc(C2(c3ccc(OC(C)(CC)C(=O)O)cc3)CCCCC2)cc1)C(=O)O (stereo not given),inactive
5,COc1cc2c(N3CCN(C(=O)Nc4ccc(OC(C)C)cc4)CC3)ncnc2cc1OCCCN1CCCCC1,inactive
6,O=c1cc(N2CCOCC2)oc2c(-c3ccccc3)cccc12,inactive
7,CN(C)[C@@H](CCOc1cccc2ccccc12)c1ccccc1,inactive
8,Cn1c(NCCN(CCO)CCCc2ccc([N+](=O)[O-])cc2)cc(=O)n(C)c1=O,26.4 µM (active)
9,O=C(CS(=O)Cc1ccco1)NCC=CCOc1cc(CN2CCCCC2)ccn1 (stereo not given),inactive
10,O=C1CCc2ccc(OCCCCN3CCN(c4cccc(Cl)c4Cl)CC3)cc2N1,inactive
11,Cc1cc(=O)oc2cc(O)ccc12,inactive
12,O=C(NCC1CCCCN1)c1cc(OCC(F)(F)F)ccc1OCC(F)(F)F (stereo not given),0.526 µM (active)
13,Nc1ccn([C@@H]2O[C@H](CO)[C@@H](O)C2O)c(=O)n1 (stereo not given in full),inactive
14,C[C@H](Cn1cnc2c(N)ncnc21)OCP(=O)(O)O,inactive
15,O=C(NC(Cc1cc(=O)[nH]c2ccccc12)C(=O)O)c1ccc(Cl)cc1 (stereo not given),inactive
16,Cc1nc(-c2ccc(OCC(C)C)c(C#N)c2)sc1C(=O)O,inactive
17,CCC1=C(C)CN(C(=O)NCCc2ccc(S(=O)(=O)NC(=O)NC3CCC(C)CC3)cc2)C1=O (stereo not given),inactive
18,N=C(N=C(N)N)N1CCOCC1,inactive
19,CC1(C)C(=O)N(CCN2CCC(C(=O)c3ccc(F)cc3)CC2)c2ccccc21,13.2 µM (active)
20,O=C(c1ccccc1)c1ccc2n1CCC2C(=O)O (stereo not given),inactive

row,SMILES,Potency
1,Cc1ccc(S(=O)(=O)NC(=O)NN2CC3CCCC3C2)cc1 (stereo not given),20.9 µM (active)
2,Cc1cccc(C#Cc2ccccc2)n1,inactive
3,C=C(c1ccc(C(=O)O)cc1)c1cc2c(cc1C)C(C)(C)CCC2(C)C,0.0418 µM (active)
4,O=C(O)c1cccnc1Nc1cccc(C(F)(F)F)c1,inactive
5,CCCCCCCCCCCCCCCCCCCCCCO,inactive
6,CCN(CC)CCOc1ccc(Nc2ncc3cc(-c4c(Cl)cccc4Cl)c(=O)n(C)c3n2)cc1,0.132 µM (active)
7,CC(C)CC(=O)N[C@H](C(=O)N[C@H](C(=O)N[C@@H](CC(C)C)[C@@H](O)CC(=O)N[C@@H](C)C(=O)N[C@@H](CC(C)C)[C@@H](O)CC(=O)O)C(C)C)C(C)C (Isovaleryl-VV[Sta]A[Sta]-OH),inactive
8,NC(=O)Cc1cccc(C(=O)c2ccccc2)c1N,inactive
9,CN(C)CCc1c[nH]c2ccc(Cn3cncn3)cc12,16.6 µM (active)
10,O=C(OC1C[C@H]2CC[C@@H](C1)[N+]21CCCC1)C(O)(c1ccccc1)c1ccccc1 (stereo not given in full),inactive
11,CC[C@]1(O)C[C@H]2CN(CCc3c([nH]c4ccccc34)[C@@](C(=O)OC)(c3cc4c(cc3OC)N(C=O)[C@H]3[C@@](O)(C(=O)OC)[C@H](OC(C)=O)[C@]5(CC)C=CCN6CC[C@]43[C@@H]65)C2)C1,0.0166 µM (active)
12,CC(C)c1nc(CN(C)C(=O)N[C@H](C(=O)N[C@@H](Cc2ccccc2)C[C@H](O)[C@H](Cc2ccccc2)NC(=O)OCc2cncs2)C(C)C)cs1,inactive
13,CCOC(=O)c1c(C)n(C)c2ccc(O)cc12,inactive
14,COc1ccccc1N1CCN(CCN(C(=O)C2CCCCC2)c2ccccn2)CC1,9.35 µM (active)
15,CC(C)Oc1ccc2c(=O)c(-c3ccccc3)coc2c1,inactive
16,Cc1cc2c(s1)Nc1ccccc1N=C2N1CCN(C)CC1,inactive
17,O=c1c(O)c(-c2cc(O)c(O)c(O)c2)oc2cc(O)cc(O)c12,inactive
18,Clc1ccc2c(N3CCN(CCCN4CCN(c5ccnc6cc(Cl)ccc56)CC4)CC3)ccnc2c1,inactive
19,COCCCN1CCC(NC(=O)c2cc(Cl)c(N)c3c2OCC3)CC1,18.7 µM (active)
20,COC(=O)C1=C(C)NC(C)=C(C(=O)OC(C)C)C1c1cccc2nonc12 (stereo not given),inactive
